The text below walks through data of PubChem BioAssay.

Test [1] is described as follows: small molecules captured by biotinylated probe aFSTL3 – biochemical, small-molecule microarray, fluorescence 635/667, stem cell growth factor project, primary screen (AID 1064).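 Note: measures binding of the biotinylated anti-FSTL3 antibody to printed compounds.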 To be noted: higher = more signal.
The nature of test [2]: binders from COS7 lysate, DM2A8 probe, primary screen, torsin A project, cell lysate, small-molecule microarray, fluorescence 635/667 (AID 1065). To be noted: higher = more signal, COS7 lysate expressing mutant human TOR1A.
Test [3] in a line: small molecules captured by biotinylated probe aFGF2 – biochemical, small-molecule microarray, fluorescence 635/667, stem cell growth factor project, primary screen (AID 1067).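 Note: measures binding of biotinylated aFGF2 protein to printed compounds on slides; z-score merges feature fluorescence and signal-to-noise across triplicate slides.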 To be noted: higher = more signal.
Test [4] in a line: small molecules captured by biotinylated probe aFGF10 – biochemical, small-molecule microarray, fluorescence 635/667, stem cell growth factor project, primary screen (AID 1071).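 Note: score merges 667 nm spot intensity and signal to noise from triplicate slides.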 To be noted: higher = more signal.
The target of test [5] is Neurogenic locus notch homolog protein 2 (Homo sapiens) (UniProt Q04721). Nature of the test: small molecules binding Notch2 protein – biochemical, small-molecule microarray, 635 nm fluorescence, stem cell growth factors, primary screen (AID 1073). As to conditions: higher = more signal.
In test [6] the target is Pro-neuregulin-1, membrane-bound isoform (Homo sapiens) (UniProt Q02297). Nature of the test: small molecules binding neuregulin-1 protein – biochemical, small-molecule microarray, fluorescence 635/667, psychiatric disease protein project, primary screen (AID 1075).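 Note: score combines 667 nm spot fluorescence with signal to noise.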 As to conditions: NRG1 binding, 635 nm fluorescence, higher = more signal.
Sequence of Pro-neuregulin-1, membrane-bound isoform (Homo sapiens) (Q02297 whole entry, looked up, the tested form may be a part, canonical isoform): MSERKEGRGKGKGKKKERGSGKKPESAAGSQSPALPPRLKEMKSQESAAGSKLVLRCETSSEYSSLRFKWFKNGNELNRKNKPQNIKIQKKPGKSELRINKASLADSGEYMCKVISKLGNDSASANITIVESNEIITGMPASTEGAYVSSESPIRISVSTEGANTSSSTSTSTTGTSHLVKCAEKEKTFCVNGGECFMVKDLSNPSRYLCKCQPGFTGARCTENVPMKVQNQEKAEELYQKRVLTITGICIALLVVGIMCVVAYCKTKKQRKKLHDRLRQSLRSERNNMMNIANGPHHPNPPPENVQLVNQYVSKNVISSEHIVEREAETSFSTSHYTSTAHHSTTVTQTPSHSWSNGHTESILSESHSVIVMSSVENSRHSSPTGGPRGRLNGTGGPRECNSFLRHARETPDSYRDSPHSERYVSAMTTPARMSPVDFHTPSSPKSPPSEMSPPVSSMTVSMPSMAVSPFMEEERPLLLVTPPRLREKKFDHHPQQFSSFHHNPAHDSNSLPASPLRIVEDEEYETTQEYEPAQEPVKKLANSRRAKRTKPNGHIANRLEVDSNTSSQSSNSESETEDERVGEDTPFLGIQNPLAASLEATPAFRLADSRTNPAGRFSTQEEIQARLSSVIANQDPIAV
For test [7], the system named is Neuregulin-1 EGF-like domain. Nature of the test: small molecules binding NRG1 EGF domain – biochemical, small-molecule microarray, 635 nm fluorescence, primary screen (AID 1081).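 Note: binding of the protein to compounds printed on small-molecule microarray slides.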 To be noted: higher = more signal.
The nature of test [8]: FRG1 expression reporter modulators in myotubes – cell-based, C2C12 myotubes, firefly/Renilla luciferase, luminescence, FRG1 inhibition for FSHD, primary screen (AID 1084). As to conditions: FRG1 promoter luciferase, higher = more signal, called active from +8 up or from −8 down.
Test [9] is described as follows: small molecules captured by biotinylated probe aFST – biochemical, small-molecule microarray, fluorescence 635/667, stem cell growth factor project, primary screen (AID 1086).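 Note: score merges 667 nm fluorescence with signal-to-noise of each printed compound spot.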 To be noted: higher = more signal.
Test [10] can be described thus: binders of probe aHhip on microarray, primary screen, stem cell growth factor project, biochemical, small-molecule microarray, fluorescence 635/667 (AID 1087).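 Note: score merges spot fluorescence at 667nm with spot signal to noise ratio.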 To be noted: higher = more signal.
The test system of test [11] is PRMT1 (protein arginine N-methyltransferase 1). Description: small molecules binding arginine methyltransferase PRMT1 – biochemical, small-molecule microarray, 635 nm fluorescence, primary screen (AID 1088).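 Note: binding of Prmt1 protein to compounds spotted on small-molecule microarray slides.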 As to conditions: higher = more signal.
The nature of test [12]: growth effects on S. cerevisiae YJM789 – YJM789 clinical isolate, OD600, 24 h, basal, primary screen (AID 1089).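 Note: growth of clinical yeast isolate S. cerevisiae YJM 789 seeded 1000 cells per well; test concentration not given here.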 As to conditions: higher = more signal, called active from +8 up or from −8 down.
The nature of test [13]: S. pombe growth modifiers, basal conditions – strain 972, OD600, 24 h, no modulator, primary screen (AID 1090).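 Note: basal condition with compound alone and no growth modifier present; test concentration not given here.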 As to conditions: S. pombe 972 growth, higher = more signal, called active from +8 up or from −8 down.
Test [14] is described as follows: budding yeast growth modifiers under rapamycin – strain BY4716, OD600, 96 h, primary screen (AID 1091). Note: test concentration not given here. As to conditions: S. cerevisiae BY4716 + rapamycin, higher = more signal, called active from +8 up or from −8 down.
For test [15], the target named is Torsin-1A-interacting protein 2 (Homo sapiens) (UniProt Q8NFQ8). Description: small molecules binding lysate-expressed LULL1 – cell lysate, human LULL1 lysate, 635/667 nm fluorescence, primary screen (AID 1092).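 Note: probe is lysate of COS7 cells overexpressing human LULL1; score merges per-feature 667 nm fluorescence with signal-to-noise.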 As to conditions: small-molecule microarray, hLULL1 lysate binding, 635 nm fluorescence; higher = more signal.
Sequence of Torsin-1A-interacting protein 2 (Homo sapiens) (Q8NFQ8 whole entry, looked up): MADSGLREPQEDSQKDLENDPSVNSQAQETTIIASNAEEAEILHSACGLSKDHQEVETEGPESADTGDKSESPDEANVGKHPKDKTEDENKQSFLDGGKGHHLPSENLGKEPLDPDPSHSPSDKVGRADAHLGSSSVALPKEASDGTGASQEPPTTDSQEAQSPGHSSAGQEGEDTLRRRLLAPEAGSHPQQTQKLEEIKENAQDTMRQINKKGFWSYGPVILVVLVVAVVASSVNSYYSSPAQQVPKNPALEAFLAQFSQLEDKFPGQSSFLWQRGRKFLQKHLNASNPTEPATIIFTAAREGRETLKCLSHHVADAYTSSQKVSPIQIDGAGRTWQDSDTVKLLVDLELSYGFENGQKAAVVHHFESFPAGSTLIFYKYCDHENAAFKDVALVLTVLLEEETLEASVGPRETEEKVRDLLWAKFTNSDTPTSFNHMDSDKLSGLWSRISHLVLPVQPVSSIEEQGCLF
Test [16] can be described thus: optical density change of DRC41 E. coli – strain DRC41, OD650, 24 h, E. coli filamentation project, primary screen (AID 1093).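 Note: MC1000 strain lacking acrAB efflux and sulA so SOS filamentation is blocked; test concentration not given here.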 As to conditions: E. coli DRC41 growth, higher = more signal, called active from +8 up or from −8 down.
Test [17] in a line: probe aLefty2 binding to arrayed compounds – biochemical, biotinylated probe, 635/667 nm fluorescence, primary screen (AID 1094).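 Note: score merges spot fluorescence near 667 nm with spot signal-to-noise ratio.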 As to conditions: small-molecule microarray, higher = more signal.
Test [18] concerns Noggin (protein binding on small-molecule microarray). Description: small molecules binding Noggin protein – biochemical, 635/667 nm fluorescence, primary screen (AID 1095).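 Note: score merges 667 nm feature fluorescence with signal to noise over triplicate slides.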 As to conditions: 635 nm fluorescence, higher = more signal.
Test [19] has as its target Neurogenic locus notch homolog protein 3 (Homo sapiens) (UniProt Q9UM47). Description: small molecules binding NOTCH3 protein – biochemical, 635/667 nm fluorescence, primary screen (AID 1096). To be noted: small-molecule microarray, 635 nm fluorescence, higher = more signal.
Test [20] in a line: probe aEGFR binding to arrayed compounds – biochemical, biotinylated probe, 635/667 nm fluorescence, primary screen (AID 1097).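 Note: probe is a biotinylated anti-EGFR antibody binding compounds printed on slides; score combines fluorescence near 667 nm and signal to noise of each spot.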 To be noted: small-molecule microarray, higher = more signal.

Structures are written as SMILES. The source made the active and inactive calls.

Sequence of Neurogenic locus notch homolog protein 3 (Homo sapiens) (Q9UM47 whole entry, looked up): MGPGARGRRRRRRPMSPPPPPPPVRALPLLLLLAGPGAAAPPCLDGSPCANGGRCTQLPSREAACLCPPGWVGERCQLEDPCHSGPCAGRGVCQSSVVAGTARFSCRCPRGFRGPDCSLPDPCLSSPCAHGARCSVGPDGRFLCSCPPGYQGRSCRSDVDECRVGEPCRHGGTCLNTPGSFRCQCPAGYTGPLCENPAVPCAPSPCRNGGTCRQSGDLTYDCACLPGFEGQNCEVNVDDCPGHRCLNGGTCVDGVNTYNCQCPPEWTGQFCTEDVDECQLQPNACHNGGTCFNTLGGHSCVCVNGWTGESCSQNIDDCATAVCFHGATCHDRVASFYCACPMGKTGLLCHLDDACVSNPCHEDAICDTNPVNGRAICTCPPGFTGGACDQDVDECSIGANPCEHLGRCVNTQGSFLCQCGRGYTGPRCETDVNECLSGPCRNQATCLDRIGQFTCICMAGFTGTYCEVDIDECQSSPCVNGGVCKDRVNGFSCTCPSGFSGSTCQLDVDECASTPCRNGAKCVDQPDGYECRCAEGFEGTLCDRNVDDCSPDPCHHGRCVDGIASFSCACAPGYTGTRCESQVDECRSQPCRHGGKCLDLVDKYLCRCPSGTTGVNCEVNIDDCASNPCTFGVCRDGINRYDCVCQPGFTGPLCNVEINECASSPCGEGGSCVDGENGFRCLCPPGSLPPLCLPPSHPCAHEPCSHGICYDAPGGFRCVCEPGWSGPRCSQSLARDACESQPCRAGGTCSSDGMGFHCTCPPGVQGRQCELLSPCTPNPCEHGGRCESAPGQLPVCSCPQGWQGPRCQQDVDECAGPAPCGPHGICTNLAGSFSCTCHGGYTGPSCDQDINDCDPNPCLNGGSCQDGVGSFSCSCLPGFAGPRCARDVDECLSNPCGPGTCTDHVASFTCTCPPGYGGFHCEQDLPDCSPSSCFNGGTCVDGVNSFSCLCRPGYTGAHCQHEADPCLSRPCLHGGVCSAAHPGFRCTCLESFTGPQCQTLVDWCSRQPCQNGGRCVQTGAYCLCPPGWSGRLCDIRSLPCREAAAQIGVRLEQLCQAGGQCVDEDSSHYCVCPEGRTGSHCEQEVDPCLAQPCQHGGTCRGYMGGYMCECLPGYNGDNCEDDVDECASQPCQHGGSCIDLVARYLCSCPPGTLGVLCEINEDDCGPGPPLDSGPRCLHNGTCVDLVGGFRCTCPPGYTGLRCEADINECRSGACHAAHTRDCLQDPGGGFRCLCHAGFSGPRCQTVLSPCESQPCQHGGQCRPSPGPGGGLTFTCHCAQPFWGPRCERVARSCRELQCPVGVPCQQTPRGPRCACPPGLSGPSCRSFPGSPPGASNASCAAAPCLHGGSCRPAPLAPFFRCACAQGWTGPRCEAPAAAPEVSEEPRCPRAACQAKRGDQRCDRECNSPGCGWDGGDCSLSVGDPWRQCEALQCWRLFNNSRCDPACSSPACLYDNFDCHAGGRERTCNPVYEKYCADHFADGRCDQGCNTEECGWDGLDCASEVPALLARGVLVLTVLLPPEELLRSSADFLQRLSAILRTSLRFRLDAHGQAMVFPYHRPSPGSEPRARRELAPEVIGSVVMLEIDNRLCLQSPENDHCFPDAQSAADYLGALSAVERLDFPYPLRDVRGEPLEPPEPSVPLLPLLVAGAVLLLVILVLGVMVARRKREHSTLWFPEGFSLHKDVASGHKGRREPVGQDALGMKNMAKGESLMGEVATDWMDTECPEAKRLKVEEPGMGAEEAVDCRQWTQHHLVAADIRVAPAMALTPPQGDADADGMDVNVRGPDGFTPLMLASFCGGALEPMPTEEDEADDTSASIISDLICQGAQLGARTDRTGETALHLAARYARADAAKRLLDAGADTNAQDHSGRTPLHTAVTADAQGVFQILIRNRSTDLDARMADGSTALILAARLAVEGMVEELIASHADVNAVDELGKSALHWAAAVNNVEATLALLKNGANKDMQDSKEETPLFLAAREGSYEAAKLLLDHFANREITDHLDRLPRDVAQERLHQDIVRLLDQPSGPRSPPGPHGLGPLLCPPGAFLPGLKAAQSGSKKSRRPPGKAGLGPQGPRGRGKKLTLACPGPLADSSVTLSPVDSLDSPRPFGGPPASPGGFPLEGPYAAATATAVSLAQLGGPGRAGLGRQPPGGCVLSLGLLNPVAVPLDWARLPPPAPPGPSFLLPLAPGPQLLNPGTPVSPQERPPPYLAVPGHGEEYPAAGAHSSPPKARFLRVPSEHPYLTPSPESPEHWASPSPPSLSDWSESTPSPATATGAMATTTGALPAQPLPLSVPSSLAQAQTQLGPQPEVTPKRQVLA

In the case of `CCOc1cc(C(O)C2C=CC3C(=O)N(c4ccccc4)C(=O)C3N2Nc2ccccc2F)ccc1O` (stereo not given), the composite z-score in test [1] was found to be 2.51; in test [2], 0.112; in test [3], 0.252; in test [4], 0.334; in test [5], 0.935; in test [6], 2.06. In addition, the composite z-score was 1.37 in test [7]; 1.51 in test [9]; 0.02 in [10]; 0.196 in test [11]; 3.01 in test [15]; 0.615 in test [17]. For the same molecule, the composite z-score in [18] was -0.596; in test [19], 0.0983; in test [20], 0.561. For the same molecule, the z-score in [8] is 0.118 (inactive); in [12], 1.54 (inactive); in test [13] it was -0.428 (inactive); in test [14], 1.81 (inactive); in test [16], -0.199 (inactive).
In the case of `C=CCNC(=O)[C@H]1[C@@H]2C(=O)O[C@@H](c3ccccc3)[C@@H](c3ccccc3)N2[C@@H](c2ccc(OCCO)cc2)[C@]12C(=O)Nc1ccccc12`, the composite z-score in [1] is -0.0085; in test [2] it was 0.586; in [3] it was 0.083; in test [4] it was 0.331; in [5], -0.353; in test [6], 1.65. The composite z-score in [7] was 1.13; in [9] it was -0.189; in [10], -0.613; in test [11], 1.18; in [15], 3.36; in test [17], -0.0785. For the same molecule, the figures for the composite z-score in [18], in test [19] and in [20] were 0.167, 0.457 and -0.194, respectively. Moreover, the z-score in test [8] was -2.89 (inactive); in test [12], 1.24 (inactive); in test [13] it was 0.259 (inactive); in [14] it was 2.84 (inactive); in test [16] it was 1.35 (inactive).
Turning to `C[C@@H]1ON(c2ccccc2)[C@H](c2ccccc2)[C@H]1C(=O)O`, the composite z-score in test [1] was -0.0301; in test [2], 0.112; in test [3] it was -0.085; in [4], 0.364; in test [5], 0.0812; in [6], -0.515. Also, the composite z-score was -0.198 in test [7]; -0.0817 in test [9]; 0.289 in [10]; 0.461 in [11]; -0.0551 in test [15]; -0.196 in [17]. Besides, the composite z-score was determined as 0.175 in test [18], 0.102 in test [19] and 0.203 in [20]. Moreover, the z-score in test [8] was -0.313 (inactive); in test [12], -0.452 (inactive); in [13] it was 0.252 (inactive); in test [14], -0.408 (inactive); in [16], -0.108 (inactive).
On to `COc1ccc(CCNC(=O)[C@@H]2c3ccccc3C(=O)N(Cc3ccccc3OC)[C@H]2c2ccc(CO)cc2)cc1`, for which the composite z-score in test [1] is -0.26; in test [2], 0.678; in test [3], 0.0021; in test [4], 0.131; in test [5], 1.03; in test [6], 1.29. In addition, the composite z-score is 1.31 in test [7]; 0.428 in test [9]; -0.266 in [10]; 1.53 in [11]; 2.62 in [15]; -0.172 in test [17]. Besides, the composite z-score was 0.0564 in [18], 0.852 in [19] and -0.105 in test [20]. In addition, the z-score in [8] is -2.5 (inactive); in test [12], -1.23 (inactive); in test [13] it was 0.294 (inactive); in test [14], -0.323 (inactive); in [16], -0.1 (inactive).
As for `O=C1OCCC=C[C@H]2OC34C=CCN(c5ccc6ccccc6c5)C(=O)[C@H]3N(CCO)C(=O)[C@@H]4C12` (stereo not given in full), the composite z-score in [1] was -0.562; in test [2], -0.171; in test [3], -0.119; in test [4] it was -0.175; in test [5] it was -0.397; in [6] it was -0.863. In addition, the composite z-score in [7] is 0.464; in test [9] it was -0.847; in test [10] it was -0.672; in test [11] it was -0.3; in test [15], -0.686; in test [17] it was -0.314. The composite z-score in [18] was -0.251; in test [19] it was 0.301; in [20], -0.0353. Further, the z-score in test [8] was 0.149 (inactive); in [12], -0.735 (inactive); in test [13], -0.737 (inactive); in test [14], -0.171 (inactive); in [16] it was -0.021 (inactive).
